In ChEMBL document CHEMBL3988442, “University of Dundee, Small-Polar-MMV Screening Library” (2021):
In all, about 65,000 compounds went through this assay and about 65 (0.1%) showed an effect of 50% or more. The entries come from a sample that favours strong results as a whole.

Target: Tryptophan--tRNA ligase (Mycobacterium tuberculosis (strain ATCC 25618 / H37Rv)) (UniProt P9WFT3)
Assay: Biochemical assay for Mt-TrpRS
Assay type: functional
Set-up: scale not given: direction of the effect not stated beside the values
Details: 10 µM

Chain of Tryptophan--tRNA ligase (Mycobacterium tuberculosis (strain ATCC 25618 / H37Rv)) (P9WFT3 whole entry): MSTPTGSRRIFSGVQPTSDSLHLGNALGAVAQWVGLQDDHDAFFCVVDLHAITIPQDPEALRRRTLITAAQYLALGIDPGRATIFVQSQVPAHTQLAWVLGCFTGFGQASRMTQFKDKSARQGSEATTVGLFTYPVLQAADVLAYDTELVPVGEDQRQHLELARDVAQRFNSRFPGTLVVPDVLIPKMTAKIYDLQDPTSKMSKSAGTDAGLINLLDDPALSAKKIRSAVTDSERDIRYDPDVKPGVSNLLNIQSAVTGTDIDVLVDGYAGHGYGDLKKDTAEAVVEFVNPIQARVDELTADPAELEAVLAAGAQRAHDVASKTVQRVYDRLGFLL

SMILES | Percent Effect
Cc1nn(C)c(N(C)C)c1CNCCCN(C)S(C)(=O)=O | -0.817%
Cc1noc(C)c1CN(Cc1cccs1)C1CCS(=O)(=O)C1 (configuration not stated) | 59.4%
Cc1ncoc1C(=O)N1C[C@H]2CCC[C@@]2(COCc2cccnc2)C1 | 1.59%
NC(=O)c1nc(CN2CCOC(C(F)(F)F)C2)no1 (configuration not stated) | -0.819%
CCn1cc(S(=O)(=O)NC(CO)Cc2c[nH]c3ccccc23)cn1 (configuration not stated) | -4.44%
CCn1c(C(=O)N2CCN(C(=O)NC(C)C)CC2)cc2ccccc21 | 0.24%
CCS(=O)(=O)NCCCNCc1c(C)nn(C)c1N(C)C | 51.9%
c1ccc(CN2CC[C@@H]3O[C@@H](COCCN4CCCC4)CC[C@@H]32)nc1 | 1.72%
Cc1ncsc1C(=O)N(Cc1ccccn1)C1CC1 | 75.1%
CC(=O)N(C)C(c1cccc(F)c1)c1ccccn1 (configuration not stated) | 70.3%
CC(NCc1c(C(C)C)nn(C)c1N1CCOCC1)C(N)=O (configuration not stated) | -6.01%
CC(c1ccncc1)N1Cc2nc(N(C)C)ncc2C1=O (configuration not stated) | 0.86%
CO[C@@H]1CC[C@H]2[C@H]1OCCN2CCOCc1ccccc1 | -7.44%
CC(C)NC(=O)N(C)C(c1cccc(F)c1)c1ccccn1 (configuration not stated) | -3.48%
CC(=O)N1[C@H](CN(C)C)C[C@@H]2CN(C(=O)c3cccn3C)CC[C@@H]21 | -8.29%
Cc1cccc(C)c1OCCC(=O)N1CCC(c2nncn2C)CC1 | 3.92%
CC(C)c1noc(CN2CCC(c3ccnn3CCO)CC2)n1 | -1.43%
CCN(CC)CC(=O)N(C)C(c1cccc(F)c1)c1ccccn1 (configuration not stated) | 0.435%
CC(C(=O)NCc1ccc(N2CCCC2)nc1)S(C)(=O)=O (configuration not stated) | 59.5%
CCn1cc(NC(=O)NC(CO)Cc2c[nH]c3ccccc23)cn1 (configuration not stated) | 2.58%
O=C(c1ccc(F)c(F)c1)N1C[C@H]2CNC[C@H]2C1 | -6.39%
CC(C)N(C)CC(=O)N(C)C(c1cccc(F)c1)c1ccccn1 (configuration not stated) | 94.7%
Cn1nc(C#N)c2c1CN(C(=O)c1ccco1)CCC2 | 50.1%
COC(=O)c1ncccc1N1CCCCC1 | 0.136%

SMILES | Percent Effect
CC(C)(C)c1nc(CN2CCC(c3ccnn3CCO)CC2)no1 | 23.6%
COc1cccc(F)c1CN1CCC(c2nc(C)cc(C)n2)C1 (configuration not stated) | 70.2%
C=Cn1ncc(CN2CCC(c3ncc(Cl)cc3S(C)(=O)=O)CC2)c1C | 67.3%
Cc1nn(C)c(C)c1C1COCCN1C(=O)c1ccc(Cl)o1 (configuration not stated) | 80.8%
CN(C)C(=O)c1cncnc1-c1ccc(CNC(=O)C2CC2)cc1 | 1.32%
Cc1nc(C)c(CNC[C@@]2(COc3cccnc3)C[C@@H](O)[C@@H](O)C2)s1 | -10.4%
CN(C)c1ncccc1CNC(=O)N1CCCC1c1ccsc1 (configuration not stated) | -2.64%
O=C(c1ccnnc1)N1C[C@@H]2C[C@@H](c3nc(C4CC4)cs3)O[C@@H]2C1 | 2.42%
NC(=O)N1CCc2cc(C(=O)O)c(-c3ccsc3)nc2CC1 | -4.21%
Cn1cc(CN2CC[C@H]3OCC[C@@H](C(=O)NCc4ccco4)[C@@H]3C2)cn1 | 0.83%
COCCN1C[C@H]2CCN(C(=O)Nc3ccccc3C)CC[C@H]2S1(=O)=O | -4.45%
CC(C)C(NC(=O)C1CC1)c1cc(O)nc(-c2cccnc2)n1 (configuration not stated) | 2.42%
CCn1cnnc1CNC(=O)NC(c1ccccc1)C1CCCC1 (configuration not stated) | 0.594%
CCCC(=O)N(C)C(c1cccc(F)c1)c1ccccn1 (configuration not stated) | -2.61%
CCCN1CCCN(c2ccc(-n3ccc(C)n3)nn2)CC1 | -6%
Cc1cccnc1NCCNC(=O)c1cnc(-c2ccccn2)nc1O | 2.7%
CCCN1CCCC2(CCN(Cc3noc(C4CCCC4)n3)C2)C1=O (configuration not stated) | 7.84%
CN1CCc2nc(C3CCCN(S(=O)(=O)c4ccccc4)C3)ncc2C1 (configuration not stated) | -1.11%
O=C(COc1ccc(Cl)cc1)N1CCOCC1c1ncon1 (configuration not stated) | 3.96%
O=C(O)CCCC(=O)N1CCC(c2noc3cc(F)ccc23)CC1 | 1.46%
Cn1ncc2c(N3CCCN4CCC[C@H]4C3)nc(C(C)(C)C)nc21 | 2.18%
Cn1cccc1CNC(=O)CCCc1nnc2ccccn12 | 224%
Cc1cnn(CC2CCCN2Cc2coc(-c3cccc(F)c3)n2)c1 (configuration not stated) | 4.37%
Cc1ccc(-c2nnc(CN3CCCCC3Cn3cncn3)o2)cc1 (configuration not stated) | 3.48%

SMILES | Percent Effect
CN(Cc1nnc2n1CCC2)C(=O)c1ccc2c(c1)OCCCO2 | 19.8%
CN(Cc1ccccc1)C(=O)CN1CCCC(Cn2cncn2)C1 (configuration not stated) | 5.08%
CCN(CC)S(=O)(=O)N1CCCC(c2ncc3c(n2)CCN(C)C3)C1 (configuration not stated) | 50.2%
CCc1cnc(N2C[C@H]3C[C@H](C(=O)NCC(C)C)[C@@H](C2)O3)nc1 | 1.95%
CS(=O)(=O)NC[C@@H]1OC[C@H]2CN(C(=O)c3ccccc3)CC[C@H]21 | -2.6%
CCN(CC)S(=O)(=O)N1CCCC1c1cccc(Nc2ncc(C)s2)n1 (configuration not stated) | 1.88%
COCC(=O)NCc1ccc(-c2ncncc2C(=O)N(C)C)cc1 | -3.46%
Fc1cccc(-c2nc(CN3CCCC3Cn3cccn3)co2)c1 (configuration not stated) | 74.9%
O=C(NCC(F)(F)F)C(c1cccnc1)N1CCCC1 (configuration not stated) | 0.735%
O=C(c1ccnnc1)N1C[C@H](OCC2CCOCC2)[C@H]2OCCC[C@H]21 | -0.419%
Cc1ccc(CNCc2nnc3n2CC(C(F)(F)F)CC3)o1 (configuration not stated) | -0.327%
Cn1cnnc1C1CCN(C(=O)CCCOc2ccccc2)CC1 | -0.13%
CC(C(=O)NCc1ccc(N2CCCCCC2)nc1)S(C)(=O)=O (configuration not stated) | -1.98%
O=C(NCC1CC1)[C@@H]1CCO[C@@H]2CCN(Cc3ccco3)C[C@H]21 | 9.55%
COc1ccccc1C1(C(=O)NCCN2CCCCC2)CCOCC1 | 73.8%
Cn1cnnc1C1CCN(C(=O)c2cc3c(s2)CCCC3)CC1 | 83.8%
C=Cn1cc(CN2CCC(c3ncc(Cl)cc3S(C)(=O)=O)CC2)c(C)n1 | -5.42%
c1cnc(N2CC[C@@H]3[C@@H]2CCN3Cc2cccs2)nc1 | -3.73%
CCc1cnc(N2C[C@H]3C[C@H](C(=O)NC4CCC4)[C@@H](C2)O3)nc1 | -1.02%
COc1ccc2nnc(CCC(=O)NCc3cccn3C)n2n1 | 1.87%
CC(=O)N1CCC1c1nc(-c2ccc(C)s2)no1 (configuration not stated) | 13.1%
CCCNCc1ccc(-c2ccnc3[nH]ccc23)cc1 | -1.02%
Cn1nc(C#N)c2c1CN(C(=O)c1ccnnc1)CCC2 | 4.65%
CCN(CC1CCOC1)C(=O)c1ccc(N2CCOCC2)c(F)c1 (configuration not stated) | 18.7%

SMILES | Percent Effect
Cc1cccc(CN2CC[C@@H]3[C@@H]2CCN3C(=O)c2cc(C)on2)n1 | -0.968%
NC(=O)CN1CCC(c2noc3cc(F)ccc23)CC1 | 76.4%
Cc1ccc(CS(=O)(=O)CC(=O)NCCCOC(C)C)cc1 | -5.37%
Fc1cccc(-c2nc(CN3CCCC3Cn3cncn3)co2)c1 (configuration not stated) | 10.9%
c1coc(CN2CC[C@H]3O[C@@H](COCC4CC4)CC[C@H]32)c1 | -3.59%
O=C(N[C@@H]1CN(C2CCCC2)C[C@@H]2CCCO[C@@H]21)c1cnccn1 | -1.79%
CC(C)N1CCCC2(CCN(Cc3noc(C4CCCC4)n3)C2)C1=O (configuration not stated) | 54.2%
O=C(CC1CC1)N1CCC2(CC1)C(=O)NCCN2Cc1ccccc1 | 54.2%
Cc1cccc(COC[C@]23COC[C@H]2CN(c2ncccn2)C3)n1 | -0.382%
CN(CC(=O)Nc1ccncc1)C1CCCN(c2cccnn2)C1 (configuration not stated) | -2.13%
Cc1occc1C(=O)N1C[C@@H]2CCCO[C@@H]2[C@H](N(C)Cc2ccco2)C1 | 1.95%
CCN1CCN(C(=O)c2cc(-c3ccc(C)o3)n[nH]2)[C@H]2CS(=O)(=O)C[C@H]21 | 2.31%
Cn1nc(C#N)c2c1CN(C(=O)c1cccnc1)CCC2 | 11.1%
O=C(C1CC1)N1CC[C@H]2[C@@H]1CCC(=O)N2c1ccccc1 | 6.13%
O=C(CC1CC1)N1CCO[C@H]2[C@H](OCCCn3cccn3)CC[C@@H]21 | -5.05%
Cn1cc(CCN2CCOC(CNc3cccnn3)C2)cn1 (configuration not stated) | 66%
Cc1ncc2c(n1)CN(CC(=O)Nc1cc(C)on1)CC2 | 0.514%
CC(C)Cc1noc(CN2CCN(c3nccs3)CC2)n1 | -1.84%
CSc1ccc(C(=O)N2CCOCC2c2c(C)nn(C)c2C)o1 (configuration not stated) | -3.05%
CCOc1ccc2ccccc2c1CNCC1CCS(=O)(=O)C1 (configuration not stated) | -4.67%
CCN1CCO[C@@H]2CN(C(=O)COC3CCCC3)C[C@@H]2C1 | 14.7%
Cc1cnn(CC2CCCN2Cc2nc(C)c3ccccc3n2)c1 (configuration not stated) | 0.13%
COc1ccc(C[C@H]2CN(c3cc(OC)ncn3)CC[C@H]2OC)cc1 | 5.86%
Cc1ccccc1CNC(=O)N1C[C@H]2C[C@H](C(=O)N3CCCC3)[C@@H](C1)O2 | -2.16%

SMILES | Percent Effect
O=C(c1ccno1)N1CCN2C(=O)N(Cc3ccc(F)cc3)C[C@H]2C1 | 0.0753%
Cc1ccc(-c2noc(C3CCN3C(=O)c3ccn(C)n3)n2)s1 (configuration not stated) | -4.63%
c1ccc(CN2C[C@H]3CCC[C@@]3(COCC3CC3)C2)nc1 | -0.775%
O=S(=O)(c1ccccc1)N1C[C@@H]2COC[C@]2(COCC2CC2)C1 | 9.94%
COCCN1CCC(NCc2ccc(F)cc2F)C1 (configuration not stated) | 83.4%
CN1C(=O)CC(C(=O)O)C12CCN(Cc1ccc(Cl)c(F)c1)CC2 (configuration not stated) | 54.6%
COc1cccc(F)c1CN1CCC(c2nccc(C)n2)C1 (configuration not stated) | -3.03%
COc1ccc(CCc2nnc(NC(=O)C3CC34CCC4)s2)cc1OC (configuration not stated) | -2.9%
CN(Cc1ccco1)[C@@H]1CN(C(=O)c2ccnnc2)C[C@@H]2CCCO[C@@H]21 | 4.52%
CN1CCc2nc(C3CCCN(S(=O)(=O)N4CCCC4)C3)ncc2C1 (configuration not stated) | -5.94%
Cc1nnc2n1CCN(Cc1csc(-c3ncccn3)n1)C2 | 59%
CS(=O)(=O)N1CC[C@]2(O)CCN(c3cc(C#N)ccn3)C[C@@H]2C1 | -1.89%
Cc1cc(C)n(CC2CCCN2C(=O)Cc2c(C)noc2C)n1 (configuration not stated) | -1.17%
CN(C)C(=O)c1cncnc1-c1ccc(CNC(=O)C2CCCO2)cc1 (configuration not stated) | 59.1%
O=C1C[C@H]2[C@@H](CCN2C(=O)c2ccoc2)N1CCN1CCOCC1 | 2.55%
CCCS(=O)(=O)N1CC[C@H]2O[C@H](c3nnc(C)o3)CC[C@H]21 | -5.84%
N#Cc1ccsc1N1CCC(Sc2ccncc2)C1=O (configuration not stated) | 4.7%
Cc1nn(C)c(N2CCOCC2)c1CN[C@@H]1c2ccccc2C[C@@H]1O | -6.65%
Cc1ccc(CN2C[C@H](N3CCOCC3)[C@@H]3OCCC[C@@H]32)o1 | -6.03%
Cc1cccc(NCc2nc(C)ccc2O)c1 | 52.2%
COc1ccc2nnc(CCCC(=O)NCc3cccn3C)n2n1 | 1.21%
